# PubChem BioAssay (NCI)
# Compounds without any hit were thinned out: in the full panel of roughly 83,000, 20% have a hit.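 Assay: single dose, 48 h. Readout: percent growth (0 = no net growth; negative = cell death). Active: <10.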 Values without a mark were called inactive. Activity calls are given as the source filed them.
# Key:
# Assay in all cases: NCI-60 one-dose screen, 48 h (100 = growth as untreated, 0 = no growth, -100 = all killed)
# Details in all cases: 10 µM unless noted
# HCT-15 colon = system: HCT-15 colon
# HT29 colon = system: HT29 colon
# SNB-75 CNS = system: SNB-75 CNS
# SNB-19 CNS = system: SNB-19 CNS
# U251 CNS = system: U251 CNS
# PC-3 prostate = system: PC-3 prostate
# SK-MEL-5 melanoma = system: SK-MEL-5 melanoma
# UACC-62 melanoma = system: UACC-62 melanoma
# LOX IMVI melanoma = system: LOX IMVI melanoma
# SK-MEL-28 melanoma = system: SK-MEL-28 melanoma
Structure (SMILES),growth (HCT-15 colon),growth (HT29 colon),growth (SNB-75 CNS),growth (SNB-19 CNS),growth (U251 CNS),growth (PC-3 prostate),growth (SK-MEL-5 melanoma),growth (UACC-62 melanoma),growth (LOX IMVI melanoma),growth (SK-MEL-28 melanoma)
COc1ccc(N=Nc2c(N)nn3c(-c4cc5cc(Br)ccc5oc4=O)ccnc23)cc1,29.9%,32.9%,-14.8% (active),2.33% (active),-12.3% (active),44.9%,-14.2% (active),30.7%,26.4%,28.8%
C/C(=N\Nc1ccc(S(N)(=O)=O)cc1)c1cnn(-c2cc(=O)[nH]c3ccc(Br)cc23)c1C,91.2%,98.8%,22%,46%,37.9%,58.3%,55%,11.4%,38.2%,34.7%
NS(=O)(=O)c1ccc(Nc2nc(SCC(=O)c3ccc(F)cc3)nc3ccccc23)cc1,24.9%,63.3%,43.5%,54.8%,47.2%,43.1%,18.6%,26.4%,20.7%,55.6%
O=C(Nc1ccc(F)cc1)Nc1nc2ccc([N+](=O)[O-])cc2s1,6.88% (active),4.5% (active),-16.6% (active),15.1%,6.53% (active),18.4%,-84% (active),-5.55% (active),12.5%,7.31% (active)
Cc1nc2sccn2c1-c1nnc(SCc2ccccc2)o1,89.2%,85.6%,106%,80.6%,82.8%,82%,90%,80.2%,92.7%,94.8%
COc1cc(C2CC(c3ccc(Cl)cc3)=Nc3c(N)nc(N)nc3N2)ccc1Oc1nc(Nc2ccc(F)cc2)nc(N(C)C)n1 (stereo not given),25.1%,14.3%,33.7%,47.7%,45%,21.9%,17.9%,84.4%,16%,75.6%
C=CCn1c(O)c(N=Nc2nc(-c3cc4ccccc4oc3=O)cs2)c2ccccc21,98.4%,17.2%,-25% (active),38.7%,13.3%,56.4%,33.3%,52.6%,70.1%,49.8%
Cn1cc(-c2cc(N)n3nc(-c4c[nH]c5ccc(Cl)cc45)cc3n2)c2cccnc21,-56.7% (active),-44.7% (active),-57.5% (active),-78.3% (active),-82% (active),-51.6% (active),-97.4% (active),-86.4% (active),-93.6% (active),-93.7% (active)
CC1=C(C)C(=O)C(N2CCSCC2)=CC1=O,104%,103%,80.8%,87.2%,96.9%,89.7%,96.7%,93.3%,83.8%,107%
COc1ccccc1/C=C/c1cccc(NC(=S)NCCCCN(C)C)c1,-100% (active),-59% (active),-80.1% (active),-84.1% (active),-64.7% (active),-46.9% (active),-97% (active),-98.5% (active),-98.4% (active),-98.8% (active)
COc1ccc(-c2cc(-c3ccccc3)c(C#N)c(=O)[nH]2)cc1S(N)(=O)=O,106%,105%,89.4%,92.3%,98.5%,97.2%,104%,110%,94.5%,107%
CCOC(=O)c1ccc(NC(=S)NC(=O)c2ccc(NC(=O)C(C)C)cc2OC)cc1,23.6%,68.2%,51.1%,57.7%,63.4%,18%,-69% (active),30.2%,45.6%,50.8%
O=C(CSc1nnc(-c2ccc(-c3nc4ccc(Cl)cc4[nH]3)cc2)o1)Nc1ccc(Br)cc1,18.6%,28.6%,46%,-17.5% (active),-89.8% (active),-29.1% (active),-6.99% (active),-53.4% (active),-100% (active),-80.6% (active)
c1n[nH]cc1-c1nc2ccc3[nH]ncc3c2c2c1CC1(CC2)COC1,70.5%,52.1%,-5.96% (active),47.4%,39.5%,53%,44.7%,18.7%,38.5%,44.5%
COc1ccc2[nH]c(O)c(N=Nc3nc(-c4ccccc4)cs3)c2c1,24.9%,50.5%,-1.94% (active),20%,-31% (active),16%,68.8%,30.8%,14.3%,45%
Cc1cc(C(NC(=O)C2CC3(CC(Nc4cccc5c4C(=O)N(C4CCC(=O)NC4=O)C5=O)C3)C2)c2ccc3c(c2)OC(F)(F)O3)c(O)c2ncccc12 (stereo not given),21.1%,29.1%,25.1%,7.79% (active),7.11% (active),17.8%,-64.5% (active),-41% (active),-4.96% (active),0.772% (active)
CN(C)c1nc(NCCNS(=O)(=O)c2ccc(C(=O)/C=C/c3ccc(F)cc3)cc2)nc(N2CCOCC2)n1,-29.8% (active),-79.7% (active),58.5%,67.9%,-86.1% (active),49.2%,66.1%,55.2%,-97.6% (active),97.2%
COc1ccc(N=Nc2c(N)nn3c(N)c(C#N)c(-c4ccc(C)cc4)nc23)cc1,47.8%,66.1%,22.9%,89.5%,74.4%,36.8%,55.4%,78.5%,50.1%,91.1%
CCOc1ccccc1NC(=O)N/C(N)=N/c1nc2ccccc2s1,2.52% (active),-48.7% (active),32.8%,14.7%,10.4%,23.3%,-40.9% (active),28.1%,0.997% (active),54.3%
Cc1cccc(-c2ccccc2Oc2ccc3nnc(Cl)n3n2)c1,99.6%,107%,89.4%,97.8%,94.6%,103%,98.5%,96.8%,93.7%,107%
COc1c2c(c(Br)c3c1C(CCc1ccccc1)N(C)CC3)OCO2 (stereo not given),24.6%,16.5%,63.8%,36.8%,43.3%,41.3%,25.3%,16.3%,6% (active),19.2%
COc1ccc2c(c1)c(-c1cc(N)n3nc(-c4c[nH]c5ccccc45)cc3n1)cn2C,-69.8% (active),-71.7% (active),-24.8% (active),-57.1% (active),-87.8% (active),1.08% (active),-94.8% (active),-92% (active),-86.1% (active),-94.6% (active)
C=CC[n+]1cccc2c3ccccc3ccc21,94.7%,47.3%,49.8%,26.5%,16.6%,43.7%,-39.8% (active),61%,61.8%,69%
Cn1cc(-c2cc3nc(-c4c[nH]c5ccccc45)cc(N)n3n2)c2ccccc21,-73% (active),-65.3% (active),91.6%,18.6%,-91.1% (active),-69.7% (active),8.15% (active),-88.5% (active),-77.8% (active),-97.8% (active)
COc1ccc(-c2cc(C(=O)N=Nc3c(O)[nH]c4ccc(Cl)cc34)c3ccccc3n2)cc1OC,101%,117%,118%,97.1%,100%,103%,111%,89.8%,90.9%,110%
COc1cc(/C=C/C(=O)c2cnn(-c3cc(=O)[nH]c4ccc(Br)cc34)c2C)cc(OC)c1OC,-54.9% (active),-58.7% (active),9.81% (active),-2.48% (active),-76.7% (active),-23.9% (active),-96.2% (active),-71.7% (active),-89.8% (active),-53% (active)
CS(=O)(=O)Nc1cncc(-c2ccc3ncnc(NCc4ccccc4)c3c2)c1,64.3%,65.1%,5.11% (active),39%,22.1%,42.1%,-82.9% (active),29.2%,35.9%,40.3%
